Assay results: PubChem BioAssay AID1159580 (chemical genetic matrix, 2015)
Several values for one entry are separate records, joined by “and”; a condition that tells them apart may be missing. Equal entries are not always repeated. About 2,000 (36%) of roughly 5,500 compounds were called active. Inconclusive results (about 18%) are left out. Cut-off read from the data, not from the text of the source: active = normalized growth mostly below about 0.91 (no sharp cut-off); inconclusive = no clear call, values can overlap the other calls; inactive = mostly above about 0.92. This is one part of the list.

Test: chemical genetic growth profiling, strain panel (AID 1159580);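 note: tested at 20 µM; growth read once vehicle control cultures reached saturation at 30 °C; 1 = growth at the plate median or of vehicle wells; lower values mean less growth of the strain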
Conditions: growth OD

Measured: normalized growth

NC/C=C/C(=O)O
inactive: S. cerevisiae deletion strains, locus YJR043C, strain POL32, active compounds read low 1.04 | S. cerevisiae deletion strains, locus YJR075W, strain HOC1, active compounds read low 1.01 | S. cerevisiae deletion strains, locus YKL009W, strain mrt4, active compounds read low 1.03 | S. cerevisiae deletion strains, locus YKL068W, active compounds read low 1.01 | S. cerevisiae deletion strains, locus YKL085W, strain MDH1 (second series), active compounds read low 1.01 | S. cerevisiae deletion strains, locus YKL085W, strain MDH1, active compounds read low 1.01 | S. cerevisiae deletion strains, locus YKL160W, strain elf1, active compounds read low 0.981 | S. cerevisiae deletion strains, locus YKL190W, strain CNB1, active compounds read low 1.02 | S. cerevisiae deletion strains, locus YKR001C, strain vps1, active compounds read low 1.02 | S. cerevisiae deletion strains, locus YKR026C, strain gcn3, active compounds read low 0.987 | S. cerevisiae deletion strains, locus YKR091W, strain srl3, active compounds read low 1.01 | S. cerevisiae deletion strains, locus YLL001W, strain dnm1, active compounds read low 1 | S. cerevisiae deletion strains, locus YLL026W, active compounds read low 1 | S. cerevisiae deletion strains, locus YLL041C, strain sdh2, active compounds read low 1.01 | S. cerevisiae deletion strains, locus YLR027C, strain aat2, active compounds read low 1.01 | S. cerevisiae deletion strains, locus YLR039C, strain RIC1, active compounds read low 1.07 | S. cerevisiae deletion strains, locus YLR058C, strain SHM2, active compounds read low 1.02 | S. cerevisiae deletion strains, locus YLR102C, strain apc9, active compounds read low 1.01 | S. cerevisiae deletion strains, locus YLR221C, strain rsa3, active compounds read low 0.999 | S. cerevisiae deletion strains, locus YLR258W, strain gsy2, active compounds read low 1.02 | S. cerevisiae deletion strains, locus YLR262C, strain YPT6 (second series), active compounds read low 1.01 | S. cerevisiae deletion strains, locus YLR262C, strain YPT6, active compounds read low 1.03 | S. cerevisiae deletion strains, locus YLR268W, strain sec22, active compounds read low 0.98 | S. cerevisiae deletion strains, locus YLR320W, strain mms22, active compounds read low 1.01 | S. cerevisiae deletion strains, locus YLR330W, strain CHS5, active compounds read low 1.01 | S. cerevisiae deletion strains, locus YLR342W, strain FKS1 (second series), active compounds read low 1.11 | S. cerevisiae deletion strains, locus YLR342W, strain FKS1, active compounds read low 1.01 | S. cerevisiae deletion strains, locus YLR357W, strain rsc2, active compounds read low 1.1 | S. cerevisiae deletion strains, locus YLR370C, strain arc18, active compounds read low 1.01 | S. cerevisiae deletion strains, locus YLR371W, strain rom2, active compounds read low 1.02 | S. cerevisiae deletion strains, locus YLR384C, strain iki3, active compounds read low 1.02 | S. cerevisiae deletion strains, locus YLR418C, strain cdc73, active compounds read low 0.943 | S. cerevisiae deletion strains, locus YML016C, strain PPZ1, active compounds read low 1.01 | S. cerevisiae deletion strains, locus YML032C, strain rad52, active compounds read low 1.05 | S. cerevisiae deletion strains, locus YML120C, strain ndi1, active compounds read low 1.01 | S. cerevisiae deletion strains, locus YML124C, strain tub3, active compounds read low 1.01 | S. cerevisiae deletion strains, locus YMR058W, strain fet3, active compounds read low 1.01 | S. cerevisiae deletion strains, locus YMR078C, strain ctf18, active compounds read low 1.02 | S. cerevisiae deletion strains, locus YMR125W, strain sto1, active compounds read low 1.04 | S. cerevisiae deletion strains, locus YMR129W, active compounds read low 0.973 | S. cerevisiae deletion strains, locus YMR205C, strain PFK2, active compounds read low 1.02 | S. cerevisiae deletion strains, locus YMR223W, strain ubp8, active compounds read low 1.04 | S. cerevisiae deletion strains, locus YMR231W, strain pep5, active compounds read low 1.01 | S. cerevisiae deletion strains, locus YMR263W, strain SAP30, active compounds read low 1.01 | S. cerevisiae deletion strains, locus YMR307W, strain GAS1, active compounds read low 1.02 and 0.997 | S. cerevisiae deletion strains, locus YNL067W, strain RPL9B, active compounds read low 1.01 | S. cerevisiae deletion strains, locus YNL071W, strain lat1, active compounds read low 1.01 | S. cerevisiae deletion strains, locus YNL128W, strain TEP1, active compounds read low 0.988 | S. cerevisiae deletion strains, locus YNL153C, strain GIM3, active compounds read low 1.01 and 1.03 | S. cerevisiae deletion strains, locus YNL175C, strain NOP13, active compounds read low 1 | S. cerevisiae deletion strains, locus YNL197C, strain WHI3, active compounds read low 0.996 | S. cerevisiae deletion strains, locus YNL209W, strain ssb2, active compounds read low 1 | S. cerevisiae deletion strains, locus YNL224C, strain SQS1, active compounds read low 1 | S. cerevisiae deletion strains, locus YNL233W, strain BNI4, active compounds read low 1.02 | S. cerevisiae deletion strains, locus YNL248C, strain rpa49, active compounds read low 1.01 | S. cerevisiae deletion strains, locus YNL250W, strain rad50, active compounds read low 1 | S. cerevisiae deletion strains, locus YNL271C, strain bni1, active compounds read low 1.02 | S. cerevisiae deletion strains, locus YNL298W, strain CLA4, active compounds read low 1.01 | S. cerevisiae deletion strains, locus YNL307C, strain MCK1, active compounds read low 1.05 | S. cerevisiae deletion strains, locus YNL322C, strain KRE1 (second series), active compounds read low 1 | S. cerevisiae deletion strains, locus YNL322C, strain KRE1, active compounds read low 1.01 and 1.02 | S. cerevisiae deletion strains, locus YNR049C, strain mso1, active compounds read low 1.01 | S. cerevisiae deletion strains, locus YNR052C, strain pop2, active compounds read low 1.01 | S. cerevisiae deletion strains, locus YOL006C, strain TOP1, active compounds read low 1.04 | S. cerevisiae deletion strains, locus YOL012C, strain htz1 0.927 | S. cerevisiae deletion strains, locus YOL147C, strain pex11, active compounds read low 1.01 | S. cerevisiae deletion strains, locus YOR001W, strain rrp6, active compounds read low 0.99 | S. cerevisiae deletion strains, locus YOR061W, strain CKA2, active compounds read low 1.01 | S. cerevisiae deletion strains, locus YOR069W, strain VPS5, active compounds read low 1.02 | S. cerevisiae deletion strains, locus YOR070C, strain gyp1, active compounds read low 1 | S. cerevisiae deletion strains, locus YOR080W, strain dia2, active compounds read low 1 | S. cerevisiae deletion strains, locus YOR083W, strain WHI5 (second series), active compounds read low 1.02 | S. cerevisiae deletion strains, locus YOR083W, strain WHI5, active compounds read low 0.971 | S. cerevisiae deletion strains, locus YOR106W, strain vam3, active compounds read low 0.991 | S. cerevisiae deletion strains, locus YOR136W, strain idh2, active compounds read low 1.01 | S. cerevisiae deletion strains, locus YOR144C, strain elg1, active compounds read low 1 | S. cerevisiae deletion strains, locus YOR184W, strain ser1, active compounds read low 1.06 | S. cerevisiae deletion strains, locus YOR265W, strain rbl2, active compounds read low 1.01 | S. cerevisiae deletion strains, locus YOR270C, strain vph1, active compounds read low 1.01 | S. cerevisiae deletion strains, locus YOR290C, strain snf2, active compounds read low 0.993 | S. cerevisiae deletion strains, locus YOR316C, strain cot1, active compounds read low 1.02 | S. cerevisiae deletion strains, locus YPL051W, strain arl3, active compounds read low 0.989 | S. cerevisiae deletion strains, locus YPL055C, strain LGE1, active compounds read low 0.952 and 1.01 | S. cerevisiae deletion strains, locus YPL078C, strain atp4, active compounds read low 0.983 | S. cerevisiae deletion strains, locus YPL106C, strain sse1, active compounds read low 1.02 | S. cerevisiae deletion strains, locus YPL240C, strain hsp82, active compounds read low 0.991 | S. cerevisiae deletion strains, locus YPL241C, strain CIN2, active compounds read low 1.02 and 1 | S. cerevisiae deletion strains, locus YPR119W, strain clb2, active compounds read low 1 | S. cerevisiae deletion strains, locus YPR141C, strain kar3, active compounds read low 1.01 | S. cerevisiae deletion strains, locus YPR163C, strain tif3, active compounds read low 1.01 | S. cerevisiae deletion strains, locus YPR167C, strain met16, active compounds read low 1.01 | S. cerevisiae deletion strains, strain wtn01, active compounds read low 0.982 | S. cerevisiae strains, strain wild type, active compounds read low 1.03
